Experimental data as given in PubChem BioAssay.
Values without a mark were called inactive. No rule for the calls is given here.

Each compound was assayed against Pantothenate synthetase (Mycobacterium tuberculosis (strain ATCC 25618 / H37Rv)) (UniProt P9WIL5) (assay: Coupled enzyme confirmation of inhibitors against recombinant Mtb PanC (AID 375;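 also: 0% = full reaction with vehicle and 100% = no enzyme background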)). Conditions: coupled enzyme assay; at 10 µM, hits give high values.
Sequence of Pantothenate synthetase (Mycobacterium tuberculosis (strain ATCC 25618 / H37Rv)) (P9WIL5 whole entry, looked up): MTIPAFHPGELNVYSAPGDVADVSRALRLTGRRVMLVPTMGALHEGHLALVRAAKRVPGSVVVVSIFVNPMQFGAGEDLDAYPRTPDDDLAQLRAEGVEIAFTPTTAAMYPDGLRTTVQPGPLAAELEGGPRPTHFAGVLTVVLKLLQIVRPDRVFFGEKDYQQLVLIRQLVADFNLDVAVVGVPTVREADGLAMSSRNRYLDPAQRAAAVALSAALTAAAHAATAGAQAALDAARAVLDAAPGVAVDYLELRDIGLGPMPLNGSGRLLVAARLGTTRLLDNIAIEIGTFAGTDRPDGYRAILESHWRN

| Compound | inhibition [%] |
| --- | --- |
| CCOC(=O)c1cccc(NC(=O)CSc2nnc(-c3cccnc3)n2C)c1 | 7 |
| O=C(c1ccc2c(c1)OCO2)N1CCCN(C(=O)c2ccc3c(c2)OCO3)CC1 | 0 |
| COc1ccc(CC(=O)Nc2cc(Cl)ccc2O)cc1 | 5 |
| CC1(C)O[C@@H]2C[C@H]3[C@@H]4CCC5=CC(=O)C=C[C@]5(C)[C@@]4(F)[C@@H](O)C[C@]3(C)[C@]2(C(=O)CO)O1 | 2 |
| CCOc1ccccc1C1C(C(=O)Nc2ccc(OC)cc2)=C(C)Nc2nc(CCCO)nn21 (centres undefined) | 0 |
| CCn1cc(C(=O)O)c(=O)c2ccc(C)nc21 | 0 |
| c1ccc(-c2nnc(CSc3nncs3)o2)cc1 | 0 |
| Cc1cccc(OCC(=O)N2CCC(c3ccccc3)C2)c1 (centres undefined) | 3 |
| COCCn1c(SCC(=O)Nc2nnc(C)s2)nnc1-c1c[nH]c2ccccc12 | 0 |
| COc1cccc(-c2nc(CS(=O)(=O)CC(=O)N3CCN(c4ccccn4)CC3)c(C)o2)c1 | 5 |
| CCCN1CC23C=CC(O2)C(C(=O)O)C3C1=O (centres undefined) | 0 |
| CC(NC(=O)NC12CC3CC(CC(C3)C1)C2)C1CCCO1 (centres undefined) | 5 |
| O=C(Nc1nc(-c2ccccc2)cs1)C1CCCCN1S(=O)(=O)c1ccccc1 (centres undefined) | 1 |
| CCCc1ccc(Oc2cn[nH]c2-c2ccc(O)c(C)c2O)cc1 | 0 |
| COc1ccccc1NC(=O)N(Cc1ccco1)Cc1cc2cccc(C)c2[nH]c1=O | 2 |
| CCC1(C)Cc2c(sc3nc(SCC(=O)O)[nH]c(=O)c23)CO1 (centres undefined) | 0 |
| Cc1ccccc1-c1noc(N)c1C#N | 0 |
| O=C(CCCCn1c(=O)c2ccccc2n(Cc2ccc(Cl)cc2)c1=O)NCc1ccco1 | 0 |
| COc1ccc(NC(=O)Nc2ccc(C)cc2OC(F)F)cc1OC | 3 |
| COCCn1c(SCC(=O)Nc2cccc(OC)c2)nnc1-c1ccccc1 | 4 |
| Cc1cccc(CCNC(=O)CCc2nc(-c3ccccc3F)no2)c1 | 0 |
| CC(=O)OCC1OC(c2ccccc2)C(OC(C)=O)C(OC(C)=O)C1OC(C)=O (centres undefined) | 0 |
| Nc1ccc(S(=O)(=O)NC(=O)c2ccccc2)cc1 | 0 |
| CC(C)Cc1n[nH]c(=O)[nH]1 | 2 |
